# From the supplement of paper PMC6555819
# Tested on: VDR:RXRa (NR concentration 270 nM, RXRa partner concentration 90 nM)
# Test: PBM binding z-score (relative to random genomic background probes); higher = stronger binding; sequences stand for … in GC…GCGATTGACAGCGTAGAATGAAGG
# Description: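 Protein-binding microarray (Agilent 4x180K custom design, double-stranded 60-nt probes: 5' GC cap, 34-nt variable region, 24-nt constant primer region; full probe sequence given). Purified or IVT nuclear receptor:RXRα heterodimers (3:1 NR:RXRα, mostly 270:90 nM) or homodimers were incubated for 1 h in PBS with 2% milk and no ligand, then detected with Alexa488 antibodies. Fluorescence from o1-orientation probes (~5 replicates averaged) was converted to z-scores against 500 random hg19 background probes. Variable regions are seed direct-repeat (DR0–DR5) sites, all their single-nucleotide variants and half-site ablations.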
row,Sequence,PBM binding z-score
1,CTTCAAAGTTCAACTAAGGTAACGTAAAGCACGC,4.63
2,CCGACTAGGGCAGAAAGGTTACCATACCATCCGG,1.13
3,ATATCTAGGTTAAGGGTCATTCAGGTTGGTTCGC,5.89
4,CCTTACGGGTCACGAGGATATAGCACGACGAGCG,3.9
5,TCTGCTAGGTCAACGAAGGTCAGCTAATCTGCTA,4.97
6,CAAACTAGGTCAAGACGTCAAAGTCCGCTTCCCG,1.62
7,GCGACTAGGGCATCAGCAGGTTACCATAACTTAA,-0.295
8,ACTATTAGTAGAGACGAGGGCAACCGATAGGTTG,0.332
9,GCATATAGGTCATACAAGGTGAAAGTCCGATTGT,4.55
10,TAACCAAGGTGAAGGTCGTTGATCCCTCTGTAGA,1.31
11,GCTAGTTGGTCAGTAAAAGGTAACACACCGGTCG,0.0911
12,AGTCAAAGTTAACTAGGTAACGTAAGATTCAGCT,-0.0453
13,CCGACTGCGGCAGAAAGGTTACCATACCATCCGG,0.485
14,GGAACGTGGGCAAGTTGATAGCAGAGTTTGATGG,-0.629
15,CCTGCTAGGTCATGGTCAGCTTATCTACAGTATG,1.54
16,CGAACGAGGGCATGAGTTGATAGAAAATGCCGAT,1.29
17,TAGCCTAGGTCATTAAGGGGCCAGTATAGAAAGC,2.52
18,GCTACTGGGGCATCAGCAGGTTACCATAACTTAA,0.0562
19,CCGACTGGGGCAAAGGTTACCATTCTCAGTACGA,1.43
20,ATCTGTAGGTAAAGTTCAGTGAAAGATCGATAGA,1.24

row,Sequence,PBM binding z-score
1,CCTCGGAGGACCGAAGGTCAGAGCTGTCCGCTTT,0.565
2,ACAATGAGGTTATACGTAGATCAGGGAAGAAAGT,1.5
3,TTAGCAAGGTGAGCTGAGGTCGTTGATCCAACTC,4.01
4,TCTTGTAGATCAATAGAGGTTAAGAAAGTGCGCT,1.8
5,TCTGCTAGGTCAACCATGGTCAGCTAATCTGCTA,2.27
6,CCTGCTTGGTCATGGTCAGCTAATCTACAGTATG,-0.22
7,CCTACTGGGCCATCAGGTAATTGATATCAACGTT,-0.176
8,ATATCTAGGTTATCGGGTCATTCAGTTTGCGCAT,5.12
9,GCAGACAGGTGAAACGCAGGTAACTCGGGGTGGC,-0.198
10,CCTCGGAGGACAGAAGGTCAGAGCAGTCCGCTTT,1.82
11,TCTTGTAGATCAATCGAGGTTAAGAAAGTGCGCT,1.75
12,TCTATTAGTTGTAGGGCAACCGACGAGTCCGTTT,0.713
13,CGTCAAAGTTCAAGGTAACCTAACAGAAAGCAGC,3.96
14,GCATATAGGTAATACAACGTGAAAGTCCGATTGT,-0.316
15,CCTAGTGGGTCAAGGTCACACACGCTATAGGTAC,4.64
16,CCTACTGGGCCACGAAAGGTTATTGATTCAGTGA,0.818
17,AGGACGAGGGCACGCTGAGTTGATAGCAGAGTAG,2.09
18,CCGAGCAGGTTATGGGGCATTCAGGCAACGGTGA,-0.144
19,CCGACTGGGGCATAGGGTTACCATAAGCCAGCCC,0.304
20,CCTAGCAGGCCAACCTGGGTCACTCAAGGCTTGA,1.15
